# The list is not random: actives were taken first. Their share in the collection is about 4.7%.
# NTMT1 inh: Primary qHTS for Inhibitors of N-terminal methyltransferase 1 (NTMT1): MTaseGlo Assay. NTMT1 MTase-Glo SAH luminescence, purified enzyme. AID 1645870, 2021. 2.5% of 59,000 active. N-terminal Xaa-Pro-Lys N-methyltransferase 1 (Homo sapiens), Q9BV86. Potency, µM (titrated, usually from 114 µM), actives largely listed as inhibitors; further: nearly all actives have a fitted effect of over 65% in size
# Target sequence (Q9BV86 whole entry, looked up): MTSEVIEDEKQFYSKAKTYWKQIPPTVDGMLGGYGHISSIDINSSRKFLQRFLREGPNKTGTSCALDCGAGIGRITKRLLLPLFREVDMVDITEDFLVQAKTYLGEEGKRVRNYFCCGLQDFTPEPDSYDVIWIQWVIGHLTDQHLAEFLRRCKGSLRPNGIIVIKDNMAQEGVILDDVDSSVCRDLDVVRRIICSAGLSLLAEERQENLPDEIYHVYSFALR
# HTT-AS promoter: Primary qHTS for Identification of Small Molecule Activators of Huntingtin-Antisense Promoter Activity; HEK293 HTT-AS promoter firefly luciferase reporter, 24 h; response scale: percent change from vehicle, -100% = no light; Potency, µM (series often up to 57.5 µM), usual class: activators; 0.24% of 48,000 active; AID 1508624, 2021; further: nearly all actives have a fitted effect of over 55% in size
#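 HEK293 luciferase promoter-reporter cells (2,500/well) plated 24 h, then compounds added at up to 57.5 uM final for 24 h at 37 °C. Firefly luminescence by Dual-Glo, normalized to vehicle (0%) and zero RLU (-100%).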
# GPR32 ag: qHTS for Agonists of Human Resolvin D1 Receptor DRV1. CHO-K1 GPR32 beta-arrestin PathHunter luminescence, 90 min; zero percent set by DMSO-only wells. activation, % at 76.9 µM. 2.5% of 48,000 active;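 active means activation of at least 60% and not above a set upper limit, about 1 call in 100 departs from these limits; inconclusive means activation of 40% to 60%, or above that upper limit; inactive means activation under 40%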
# Target sequence (O75388 whole entry, looked up): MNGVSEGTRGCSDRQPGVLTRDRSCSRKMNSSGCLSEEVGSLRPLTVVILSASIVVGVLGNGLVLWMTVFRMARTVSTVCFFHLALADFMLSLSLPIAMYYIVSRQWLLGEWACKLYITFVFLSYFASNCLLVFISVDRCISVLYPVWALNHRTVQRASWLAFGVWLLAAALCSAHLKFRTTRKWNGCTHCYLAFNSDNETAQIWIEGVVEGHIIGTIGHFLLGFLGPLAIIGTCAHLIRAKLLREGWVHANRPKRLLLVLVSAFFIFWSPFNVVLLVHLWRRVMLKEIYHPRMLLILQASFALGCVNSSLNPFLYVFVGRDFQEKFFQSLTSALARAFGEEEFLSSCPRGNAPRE
#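 Step 1: seed CHO-K1 GPR32 beta-arrestin cells, 2,500/well, overnight at 37 °C. Step 2: add compounds, 90 min at 37 °C. Step 3: detection reagent, 1 h ambient, then luminescence.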
# FH mod: Identification of activators of human fumarate hydratase by quantitative high-throughput screening | Fumarate hydratase, mitochondrial (Homo sapiens), P07954 | FH coupled MDH/diaphorase resazurin fluorescence, 15 min | 0.22% of 54,000 active | Potency, µM (series often up to 79.9 µM), most hits filed as inhibitors; further: the screen sought activators but most active calls are inhibition curves; nearly all actives have a fitted effect of over 45% in size
# HTT prom inh: Primary qHTS for Identification of Small Molecule Inhibitors of Huntingtin Promoter Activity; Potency, µM (top dose mostly 57.5 µM), most hits filed as inhibitors; 0.93% of 48,000 active; HEK293 HTT promoter firefly luciferase reporter, 24 h; further: nearly all actives have a fitted effect of over 50% in size
#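 Firefly luciferase readout (Dual-Glo, 10 min RT) after 24 h, 37 °C compound exposure (final up to 57.5 uM) of HEK293 reporter cells cultured 24 h beforehand; PTC124 at 50 uM final as control inhibitor; activity scaled vehicle 0%, zero RLU -100%.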
# GALC G270D up: A Novel Cell-Based Assay to Identify Small Molecules for B -Galactocerebrosidase; 0.1% of 45,000 active; Potency, µM (series often up to 57.5 µM), usual class: activators; 145M-Twi-hGALC-G270D cells (Twitcher mouse brain line with human GALC G270D), HMU-beta-Gal fluorescence, 48 h; AID 1159614, 2016; further: nearly all actives have a fitted effect of over 65% in size
#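 Fluorescence readout: HMU-β-gal cleavage by mutant GALC (0.1 mM final, citrate/phosphate pH 5.2 with 1 mg/mL taurocholate), stopped with carbonate/bicarbonate plus Triton X-100. Cells: murine Twitcher 145M-Twi expressing human G270D GALC; qHTS for activators.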
# Numbers stand for hits; 0 = inactive; ? = inconclusive; - = no result shown; ! = repeats disagree; [ ] = another dose, or the depositor's remark. Unless noted, the call rests on the fitted dose curve; in most records, active means well fitted curve in the direction sought with a large enough effect; inconclusive means small, poorly fitted or top-dose-only effect, or another doubt; inactive means no such curve, though single readings can be large; an effect the other way counts as inactive or inconclusive.
SMILES,NTMT1 inh,HTT-AS promoter,GPR32 ag,FH mod,HTT prom inh,GALC G270D up
COc1ccc(N2CCN(CC(O)COc3ccc(C(C)C)c(C)c3)CC2)cc1 (stereo not given),?,0[11.5 µM],104.4,0,0,0
CCCCCCCCCCCCCCCCCC(=O)O,0,0,0,0,0,0
CCOc1cc(CNC(=O)CSc2n[nH]c(-c3ccccc3)n2)cc(OCC)c1OCC,0,0,0,0,0,0
COc1ccc(OCC(=O)N2CCC(c3nc4ccccc4s3)CC2)cc1,0,0,0,0,?,0
O=C(Nc1ccc2nc(SCC(=O)N3CCCC3)sc2c1)c1cccc(F)c1,89µM,0,0,0,0,0
Cc1ccc(OCCn2c(COc3ccc(Cl)cc3)nc3ccccc32)cc1,0,0,0,0,?,0
O=[N+]([O-])c1ccccc1CSc1nc2ncc(Br)cc2[nH]1,0,-,-,-,-,-
COc1cccc(NC(=O)CSc2nc3ccc(NC(=O)c4cccs4)cc3s2)c1,0,0,95,0,0,0
Cc1ccc(OCCn2c(CCNCC3CCCCC3)nc3ccccc32)cc1,0,-,-,-,-,-
COc1ccc(OCC(=O)Nc2cc(-c3nc4ccccc4o3)ccc2Cl)cc1,0,10µM,0,0,0,0
CN(C)CCCNc1cc(N2CCN(C3CCCCC3)CC2)c2noc3c2c1C(=O)c1ccccc1-3,11.2µM,0,0,0,0,0
COc1ccc(CCNC(=O)CCc2c(C)nc3cc(-c4cccc(F)c4)nn3c2C)cc1OC,89µM,0,0,0,?,0
O=C1NC(=O)/C(=C\c2ccc3c(c2)OC(F)(F)O3)S1,0,-,-,?,-,-
CCOC(=O)c1nc(NCc2ccc(Cl)cc2)c2c(C)noc2n1,0,0,65,0,0,0
CC1CCN(c2nc3ccc(C(=O)NC(C)C)cc3s2)CC1,?,?,?,0,0,0
CCOc1ccccc1C(=O)Nc1ccc2nc(N(CC)CC)cc(C)c2c1,0,0,0,0,0,0
COC(=O)N(CC(=O)O)Cc1cccc(OCc2nc(-c3ccc(Cl)cc3)oc2C)c1,0,-,-,-,-,-
Cc1ccc(NC(=O)Cn2nc(C(F)(F)F)c3c2CCCC3)cc1,0,0,77,0,?,0
CCOC(=O)c1ccc(N2C(=O)c3n[nH]c(-c4cccs4)c3C2c2ccc(C(C)C)cc2)cc1 (stereo not given),0,0,0,0,25µM,0
CCOC(=O)c1cccc(NC(=O)Nc2ccc3c(c2)N(C)C(=O)c2ccccc2S3)c1,0,0,0,0,?,0
COc1cccc(CNC(=O)C2CCC(CNS(=O)(=O)c3ccc(Br)s3)CC2)c1 (stereo not given),0,0,0,0,0,0
Cc1cc(OCC(O)CN2CCN(c3cccc(Cl)c3)CC2)ccc1Cl (stereo not given),0,0,69.8,?,0,0
Cc1cc(C)cc(NC(=O)Cn2c(=O)n(CC(=O)NCCc3ccccc3)c(=O)c3ccccc32)c1,0,0,0,0,0,0
CC1=C(CO)C2(C)CCCC(C)(C)C2C(O)C1O (stereo not given),0,-,-,0,-,-
Oc1ccc(-c2cnc3ccc(NCc4ccco4)nn23)cc1,?,-,-,0,-,-
SMILES,NTMT1 inh,HTT-AS promoter,GPR32 ag,FH mod,HTT prom inh,GALC G270D up
O=[N+]([O-])c1ccc(CSc2ncnc3c2ncn3[C@@H]2O[C@H](CO)C(O)[C@H]2O)cc1 (stereo not given in full),-,-,-,0,-,-
Cc1oc2ncnc(N3CCCCC3)c2c1C(=O)Nc1cccc(Cl)c1C,89µM,0,0,0,0,0
C[C@@H](O)[C@@H]1NC(=O)[C@H](CCCCN)NC(=O)[C@@H](Cc2c[nH]c3ccccc23)NC(=O)[C@H](Cc2ccccc2)NC(=O)[C@@H](NC(=O)[C@H](N)Cc2ccccc2)CSSC[C@@H](C(=O)N[C@H](CO)[C@@H](C)O)NC1=O,0,-,-,-,-,-
O=C(NCCc1csc(-c2ccc(F)cc2)n1)c1cccc(F)c1,0,0,66,0,?,0
Cc1cccc(N2CCN(C(=O)c3cc4c(=O)[nH]c5ccc(C)cc5c4s3)CC2C)c1 (stereo not given),?,0,0,?,13µM,0
COC(=O)c1ccc(NC(=O)CC2Nc3cc(C)c(C)cc3NC2=O)cc1 (stereo not given),0,0,0,0,25.1µM,0
O=S(=O)(O)c1cc(I)c(O)c2ncccc12,?,0,105,0,0,0
COc1ccc2c(c1O)OC[C@H]1c3ccc(O)cc3O[C@@H]21,?,-,-,0,-,-
COc1cc2c(cc1O)CC[C@H]1[C@@H]2CC[C@]2(C)[C@H](O)CC[C@@H]12,?,-,-,0,-,-
N#C/C(=C\c1ccc(O)c(O)c1)C(=O)Nc1ccccc1,-,-,0,14µM,-,-
CC(=O)Nc1ccc(S(=O)(=O)NCC2CCC(C(=O)NCc3ccccc3)CC2)cc1 (stereo not given),0,0,98.8,0,0,0
CCOc1ccccc1CNC(=O)c1cnc2sc(N3CCC(C)CC3)nn2c1=O,-,-,0,-,-,-
COc1ccc(-c2cc(C(C)=O)c(C)n2CCC(=O)Nc2cc(Cl)ccc2C)cc1,89.1µM,0,0,0,0,0
CC(=O)Oc1ccc2c(c1)CC[C@@H]1[C@@H]2CC[C@]2(C)[C@@H](O)CC[C@@H]12,25µM,0,?,0,0,0
O=C(COc1ccc(Cl)cc1)NCCc1csc(-c2ccc(F)cc2)n1,0,0,109,0,?,0
COc1cc(CNC(=O)c2ccc3nc(Cc4ccccc4)oc3c2)cc(OC)c1OC,0,0,0,?,14µM,0
COc1ccc2nc(NC(=O)Nc3ccccc3)sc2c1,?,?,101,0,0,0
COC1CC(OC2CCC3(C)C(=CCC4C3C(OC(C)=O)C(OC(=O)/C=C/c3ccccc3)C3(C)C(C(C)O)CCC43O)C2)OC(C)C1OC1CC(OC)C(OC2OC(C)C(OC3OC(CO)C(O)C(O)C3O)C(OC)C2O)C(C)O1 (stereo not given),0[6.45 µM],-,-,0[13.5 µM],-,-
O=C(Cc1ccc(Cl)cc1)NCCc1csc2nc(-c3ccccc3F)nn12,0,0,121,0,0,0
